SRC2 inh: inhibits human steroid receptor coactivator 2; Q15596; HEK293 GAL4-SRC2 luciferase reporter, luminescence; inhibition, % at 9 µM; 370,000 tested, 0.17% active; AID 651957;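 active means inhibition above the mean inhibition of all tested compounds plus 3 SD, set per campaign, cut at about 52% in these data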;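 further: 0% = DMSO treated cells and 100% = cells given Gossypol at 36 µM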
LRH-1 inv ag: inverse agonists of human LRH-1 (NR5A2); HEK293T StAR-luciferase reporter, LRH-1 transfected, 24 h; inhibition, % at 3.6 µM; 360,000 tested, 0.13% active; AID 602396;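 active means inhibition above the mean inhibition of all tested compounds plus 3 SD, cut at about 73% in these data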;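 further: 0% = DMSO wells and 100% = reporter-only cells lacking LRH-1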
Gli-Sufu block: Gli-Sufu pathway antagonism; AID 588413; 340,000 tested, 0.74% active; inhibition, % at 5 µM; Sufu-KO-LIGHT fibroblasts, Gli luciferase reporter luminescence;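 active means inhibition above about 55%, limit read from the data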;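 further: 0% = DMSO-treated cells and 100% = wells with medium but no cells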
COUP-TFII inh: NR2F2 (human) inhibition, primary screen; HEK293T NGFI-A luciferase reporter, luminescence; 370,000 tested, 0.7% active; P24468; inhibition, % at 8.6 µM;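 active means inhibition above a per-plate cutoff, mean inhibition of test wells between control levels plus 3 SD, cut at about 38% in these data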;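 further: cells cotransfected with COUP-TFII expression vector driving the NGFI-A reporter; 0% = median of COUP-TF2 test wells and 100% = reporter-only cells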
NCOA1 inh: inhibits human SRC1 coactivator; 360,000 tested, 0.12% active; HEK293 GAL4-SRC1 luciferase reporter, luminescence; inhibition, % at 3.6 µM; Q15788; AID 588354;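 active means inhibition above the campaign mean plus 3 SD, with each screening campaign given its own cutoff, cut at about 60% in these data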;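 further: 0% = DMSO treated cells and 100% = gossypol at 36 µM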
SRC3 inh: inhibits human SRC3 coactivator | HEK293 GAL4-SRC3 luciferase reporter, luminescence | inhibition, % at 3.6 µM | 360,000 tested, 0.17% active;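 active means inhibition above a per-campaign cutoff, the mean of all compounds plus 3 SD, cut at about 60% in these data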;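 further: 0% = DMSO-treated cells and 100% = gossypol-treated cells at 36 µM; higher means less SRC3-driven luciferase light from the GAL4 reporter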
Gal4-VP16 ctr: inhibits VP16 reporter, flagging COUP-TFII antagonist hits; 2,500 tested, 25% active; AID 687007; inhibition, % at 8.5 µM; HEK293 Gal4-VP16 luciferase reporter, luminescence; shares compounds with COUP-TFII inh; in the data active means inhibition above about 13%
COUP-TFII conf: confirmation of human COUP-TFII (NR2F2) inhibitors | AID 687008 | inhibition, % at 8.5 µM | shares compounds with COUP-TFII inh | HEK293 NGFI-A luciferase reporter, luminescence | 2,500 tested, 45% active;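 active means mean inhibition over three repeats above a set limit taken from the earlier primary screen, cut at about 38% in these data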;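 further: 100% = cells given the luciferase reporter alone without the COUP-TF2 vector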
Starred values were filed as active, the others as inactive; . = not tested or not shown. Compounds with a hit are over-represented: about 1.3% of the library has one in this group of screens.

SMILES	SRC2 inh	LRH-1 inv ag	Gli-Sufu block	COUP-TFII inh	NCOA1 inh	SRC3 inh	Gal4-VP16 ctr	COUP-TFII conf
Cc1cc(N2CCN(C(=O)Oc3ccc([N+](=O)[O-])cc3)CC2)c2ccccc2n1	23.9	27.6	.	43.0*	.	.	0.6	20.3
CC(=O)N1CCc2cc(S(=O)(=O)NC3CCN(C(=O)OCc4ccccc4)CC3)ccc21	18.2	.	.	61.5*	.	.	-10.8	19.8
COC(=O)[C@H]1[C@@H](O)[C@@]2(O)c3c(OC)cc(OC)cc3O[C@@]2(c2ccc(OC)cc2)[C@@H]1c1ccc(F)cc1	62.5*	.	.	84.3*	.	.	4.7	64.8*
NC(N)=NC(N)=Nc1ccc2ccccc2c1	9.5	1.7	4.8	-19.5	-13.6	6.7	.	.
O=C(CCl)Nc1ccc(C(=O)NCC2COc3ccccc3O2)cc1 (stereo unspecified)	44.2	.	.	39.9*	.	.	66.6*	25.1
Cc1ccc(S(=O)(=O)c2nc(-c3ccco3)oc2NCC2CCCO2)cc1 (stereo unspecified)	-7.6	2.3	-6.4	0.4	-2.1	9.2	.	.
Cc1ccc(-n2nc3c(=O)n(C(C)C(=O)NCCC4=CCCCC4)nc(C)c3c2C)cc1 (stereo unspecified)	37.6	39.2	7.9	71.0*	12.6	34.5	3.9	61.9*
CC(=O)CC1c2ccccc2C=C(c2ccsc2)N1c1ccc(-c2cccs2)cc1 (stereo unspecified)	5.7	16.1	.	45.7*	.	.	-14.5	-4.0
CC(C)N1C/C(=C/c2ccsc2)C(=O)/C(=C/c2ccsc2)C1	-49.0	9.4	11.3	46.9*	12.5	10.6	37.9*	68.0*
CCCCNS(=O)(=O)CC1NCc2ccc(C)cc21 (stereo unspecified)	-22.8	.	.	2.5	.	.	.	.
CCOC(=O)CC[C@H]1CC[C@]2(CCCN(C(=O)c3cccnc3)C2)O1	0.3	.	.	-24.4	.	.	.	.
N#CCC[C@H]1CC[C@]2(CCCN(Cc3ccc(Br)cc3)C2)O1	-3.8	.	.	-4.1	.	.	.	.
CCCCCC[C@@H](CC)CN(C(=O)Oc1ccccc1)c1ccccc1	-6.2	.	.	-14.2	.	.	.	.
Cc1ccc(C(=O)c2cccc(N)c2)cc1C	79.5*	23.2	13.7	71.6*	27.5	31.5	61.7*	40.9*
S=C(Nc1ccccc1Cl)OCCN1CCCC12CCC(c1ccccc1)CC2 (stereo unspecified)	.	.	.	13.6	.	.	.	.
Fc1ccc(NC(=S)N2CCCN(c3ccc(C(F)(F)F)cn3)CC2)c(F)c1	18.2	42.8	14.4	63.6*	24.7	19.4	4.6	63.5*
COc1nnc(-c2ccc(C)c(S(N)(=O)=O)c2)c2ccccc12	-64.3	3.5	6.1	0.6	-0.6	2.6	.	.
Cc1cc(Br)ccc1NC(=O)CN(C)C(=O)C1CCN(c2ncnc3sc(C)c(C)c23)CC1	51.3	11.0	29.2	47.0*	20.0	31.3	10.0	37.4
CCc1ccc(-c2nc(CN3CCCC(C(=O)NCCc4ccc(OC)c(OC)c4)C3)c(C)o2)cc1 (stereo unspecified)	28.0	-4.9	1.4	49.3*	-30.6	-10.2	2.7	13.6
COc1ccc2[nH]c3c(NCc4ccco4)ncnc3c2c1	.	.	3.6	.	.	.	.	.
CCOC(=O)C(C)Oc1cccc2c(=O)n(CC(=O)NCCc3ccccc3)ccc12 (stereo unspecified)	4.8	-15.0	2.5	25.0	10.3	16.9	.	.
CC(C)CN1C(=O)[C@@]2(CC(=O)N(C)C2c2ccccc2)c2cc(-n3cc(CCCC#N)nn3)ccc21 (stereo partly specified)	-5.4	.	.	-4.5	.	.	.	.
COc1c(C(O)CC(C)C)ccc2c1C(=O)OCc1cc(C)cc(O)c1O2 (stereo unspecified)	8.5	12.4	8.6	38.4*	16.6	15.1	2.5	19.2
O=C(Nc1cccc(C(F)(F)F)c1)c1ccc2sc([C@H]3C[C@H](O)[C@@H](CO)O3)nc2c1	-6.6	12.3	.	57.9*	14.8	12.9	3.4	23.8
Cc1ccc2nc(NC(=O)c3ccccn3)sc2c1	27.9	-7.4	77.8*	58.2*	-6.3	12.0	9.7	27.6
OCCCN1CCC2(CCC(c3ccccc3)CC2)C1 (stereo unspecified)	5.3	.	.	-3.7	.	.	.	.
